COUP-TFII inh – inhibitors of human COUP-TFII (NR2F2); hit rate 0.7% among 370,000; HEK293T NGFI-A luciferase reporter, luminescence; AID 686940; inhibition, % at 8.6 µM;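 active = inhibition above a per-plate cutoff, mean inhibition of test wells between control levels plus 3 SD, cut at about 38% in these data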;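 also: cells cotransfected with COUP-TFII expression vector driving the NGFI-A reporter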
Gli-Sufu antag – blocks Gli-Sufu signaling in a luciferase reporter; Sufu-KO-LIGHT fibroblasts, Gli luciferase reporter luminescence; inhibition, % at 5 µM; hit rate 0.74% among 340,000; AID 588413;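 active = inhibition above about 55%, limit read from the data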
SRC3 inh – human NCOA3 inhibition | AID 588352 | inhibition, % at 3.6 µM | HEK293 GAL4-SRC3 luciferase reporter, luminescence | hit rate 0.17% among 360,000 | Q9Y6Q9;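 active = inhibition above a per-campaign cutoff, the mean of all compounds plus 3 SD, cut at about 60% in these data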;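 also: higher means less SRC3-driven luciferase light from the GAL4 reporter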
NCOA2 inhibitor – human SRC2 (NCOA2) inhibition. inhibition, % at 9 µM. HEK293 GAL4-SRC2 luciferase reporter, luminescence. Q15596. hit rate 0.17% among 370,000. AID 651957;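 active = inhibition above the mean inhibition of all tested compounds plus 3 SD, set per campaign, cut at about 52% in these data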
Target sequence (Q15596 whole entry, looked up, the tested form may be a part): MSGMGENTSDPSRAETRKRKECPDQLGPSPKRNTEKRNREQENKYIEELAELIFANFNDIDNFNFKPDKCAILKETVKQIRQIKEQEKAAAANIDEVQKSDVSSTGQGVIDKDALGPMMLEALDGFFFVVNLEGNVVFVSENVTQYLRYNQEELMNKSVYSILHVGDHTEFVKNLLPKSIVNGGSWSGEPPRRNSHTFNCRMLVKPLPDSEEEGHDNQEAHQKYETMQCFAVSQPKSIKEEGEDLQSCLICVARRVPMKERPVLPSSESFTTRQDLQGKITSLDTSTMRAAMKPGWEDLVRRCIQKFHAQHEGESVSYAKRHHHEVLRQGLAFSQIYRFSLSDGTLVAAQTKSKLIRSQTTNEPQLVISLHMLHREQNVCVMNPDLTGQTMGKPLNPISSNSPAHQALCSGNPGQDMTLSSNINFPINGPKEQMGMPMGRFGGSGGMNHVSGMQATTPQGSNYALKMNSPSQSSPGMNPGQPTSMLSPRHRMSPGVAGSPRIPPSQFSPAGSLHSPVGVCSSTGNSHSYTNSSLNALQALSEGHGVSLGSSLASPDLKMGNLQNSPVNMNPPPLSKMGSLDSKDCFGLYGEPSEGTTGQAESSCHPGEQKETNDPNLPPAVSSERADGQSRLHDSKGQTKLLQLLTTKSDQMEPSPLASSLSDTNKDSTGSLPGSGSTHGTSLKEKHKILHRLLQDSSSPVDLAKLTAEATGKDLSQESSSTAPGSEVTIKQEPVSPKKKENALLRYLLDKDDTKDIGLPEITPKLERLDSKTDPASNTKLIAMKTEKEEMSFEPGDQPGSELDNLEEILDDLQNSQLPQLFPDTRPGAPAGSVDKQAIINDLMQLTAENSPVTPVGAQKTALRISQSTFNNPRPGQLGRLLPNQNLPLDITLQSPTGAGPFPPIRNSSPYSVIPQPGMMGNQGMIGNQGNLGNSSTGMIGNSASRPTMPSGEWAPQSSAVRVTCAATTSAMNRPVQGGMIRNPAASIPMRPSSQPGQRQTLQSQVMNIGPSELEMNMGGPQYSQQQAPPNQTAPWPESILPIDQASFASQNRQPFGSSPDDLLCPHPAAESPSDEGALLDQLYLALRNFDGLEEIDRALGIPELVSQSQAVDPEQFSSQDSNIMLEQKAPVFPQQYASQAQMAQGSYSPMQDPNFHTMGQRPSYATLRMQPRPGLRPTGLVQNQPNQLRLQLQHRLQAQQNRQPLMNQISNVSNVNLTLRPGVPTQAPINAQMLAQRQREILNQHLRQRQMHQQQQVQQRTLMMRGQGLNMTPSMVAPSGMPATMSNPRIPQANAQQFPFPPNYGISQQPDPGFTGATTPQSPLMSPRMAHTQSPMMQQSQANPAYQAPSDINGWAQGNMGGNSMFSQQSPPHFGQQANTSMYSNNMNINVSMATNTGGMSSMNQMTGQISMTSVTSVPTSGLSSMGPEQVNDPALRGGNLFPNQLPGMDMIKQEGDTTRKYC
NR5A2 inv ag – inverse agonists of human LRH-1 (NR5A2) | hit rate 0.13% among 360,000 | HEK293T StAR-luciferase reporter, LRH-1 transfected, 24 h | inhibition, % at 3.6 µM | AID 602396 | O00482;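 active = inhibition above the mean inhibition of all tested compounds plus 3 SD, cut at about 73% in these data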
NCOA1 inh – inhibitors of human steroid receptor coactivator 1 (SRC1) | HEK293 GAL4-SRC1 luciferase reporter, luminescence | inhibition, % at 3.6 µM | hit rate 0.12% among 360,000 | AID 588354;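 active = inhibition above the campaign mean plus 3 SD, with each screening campaign given its own cutoff, cut at about 60% in these data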
Gli antag conf – Gli-SUFU antagonism confirmation, single concentration. shares compounds with Gli-Sufu antag. Sufu-KO-LIGHT cells, Gli luciferase reporter, luminescence. inhibition, % at 5 µM. hit rate 40% among 2,500. AID 602428;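 active = mean inhibition at 5 µM reaching about 45%, limit read from the data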
Gli cytotox – cytotoxicity counter-screen for Gli-SUFU antagonists; shares compounds with Gli-Sufu antag; Sufu-KO-LIGHT cells cytotoxicity, ATP luminescence; cytotoxicity, % at 5 µM; hit rate 32% among 2,500;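 active = mean cytotoxicity at 5 µM above about 25%, limit read from the data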;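 also: cells exposed to compound overnight for roughly 16 to 18 hours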
Wnt3a counter – inhibits Wnt3a reporter, counter-screen for Gli-SUFU antagonists; shares compounds with Gli-Sufu antag; hit rate 20% among 2,500; AID 651995; inhibition, % at 6.25 µM; Wnt-LIGHT cells, Wnt3a-driven luciferase reporter, luminescence;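 active = mean inhibition above about 25%, limit read from the data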
Large screens that a line does not name were inactive (follow-up assays come after a bar, where shown). Hits are enriched below; roughly 1.3% of the tested compounds scored in any of these assays.

CC12CCCCN1CCCc1c2[nH]c2ccccc12 (stereo unspecified)	Gli-Sufu antag 58 | Gli antag conf inactive | Gli cytotox 50 | Wnt3a counter inactive
CCOC(=O)c1c(C)n(-c2ccc(C)cc2)c2c(C(C(C)=O)C(=O)O)c(Br)c(O)c(O)c12 (stereo unspecified)	none
CC12c3ccccc3C(c3ccccc31)C1C(=O)N(c3ccncc3)C(=O)C12 (stereo unspecified)	none
CC1CCc2c(sc3nc(C4CC4)nc(N4CCN(C(=O)c5ccco5)CC4)c23)C1 (stereo unspecified)	Gli-Sufu antag 77 | Gli antag conf 81 | Gli cytotox 32 | Wnt3a counter inactive
COC(=O)c1ccc(Oc2cc(C)nc(-n3nc(C)cc3C)n2)cc1	none | Gli antag conf 63.5 | Gli cytotox 59.8 | Wnt3a counter inactive
Cc1cc(-c2nnc(SCC(=O)Nc3ccccc3C(F)(F)F)o2)c(C)n1-c1ccccc1	Gli-Sufu antag 57 | Gli antag conf 67 | Gli cytotox inactive | Wnt3a counter 64
COc1cccc(/C=N/NC(=O)C(=O)Nc2ccccc2OC(F)(F)C(F)F)c1O	Gli-Sufu antag 80 | Gli antag conf 72 | Gli cytotox 47 | Wnt3a counter 66
COC(=O)c1ccc(=O)n(-c2ccc(OC)cc2)c1	Gli-Sufu antag 76 | Gli antag conf inactive | Gli cytotox inactive | Wnt3a counter inactive
O=C(Cc1ccc(S(=O)(=O)N2CCOCC2)s1)Oc1ccc(F)cc1	Gli-Sufu antag 96 | Gli antag conf inactive | Gli cytotox inactive | Wnt3a counter inactive
C[C@@H]1/C=C/CC(=O)N[C@H](c2ccccc2)[C@H](C)/C=C/CC(=O)N[C@@H]1c1ccccc1	none (no result: Gli-Sufu antag, SRC3 inh, NR5A2 inv ag, NCOA1 inh)
CN(C)c1cccc(-c2cnc(N3CCC(C(N)=O)CC3)s2)c1	none (no result: Gli-Sufu antag, SRC3 inh, NCOA2 inhibitor, NR5A2 inv ag, NCOA1 inh)
COc1ccc(C2=[N+](C)CCn3cccc32)c(OC)c1	Gli-Sufu antag 70 | Gli antag conf 47 | Gli cytotox inactive | Wnt3a counter inactive
Cc1ccc(NC(=S)Nc2ccc(S(=O)(=O)N3CCOCC3)cc2)cc1S(=O)(=O)N1CCOCC1	none | Gli antag conf inactive | Gli cytotox inactive | Wnt3a counter inactive
CC1=C[C@]2(CN(CC3CC3)C3=N[C@H](c4ccccc4)CC(=O)N32)n2c(=O)n(-c3ccccc3)c(=O)n2C1	none (no result: Gli-Sufu antag, SRC3 inh, NCOA2 inhibitor, NR5A2 inv ag, NCOA1 inh)
COc1ccccc1-c1c(-c2ccc(O)cc2O)n[nH]c1C(F)(F)F	none | Gli antag conf 62.9 | Gli cytotox inactive | Wnt3a counter 31.1
COC(=O)C1CN(Cc2ccc(Cl)cc2)CCS(=O)(=O)N1Cc1cn(Cc2ccc(F)cc2)nn1 (stereo unspecified)	none (no result: Gli-Sufu antag, SRC3 inh, NR5A2 inv ag, NCOA1 inh)
CCCCN1C(=O)N2Cc3cc(OC)ccc3C2CS1(=O)=O (stereo unspecified)	none (no result: Gli-Sufu antag, SRC3 inh, NR5A2 inv ag, NCOA1 inh)
CS(=O)(=O)c1ccc(C(=O)NCC2(N3CCCCC3)CCCCC2)cc1	none
Cn1c(N)c(C(=O)COC(=O)C2(c3cccc(F)c3)CCCC2)c(=O)n(C)c1=O	Gli-Sufu antag 99 | Gli antag conf inactive | Gli cytotox inactive | Wnt3a counter inactive
C#CCn1cc[n+](CC(=O)N(C)C)c1	none
CN1CCN(c2nc3c(c(=O)n(C)c(=O)n3C)n2Cc2ccc(F)cc2)CC1	none
C/C(=N\NC(=O)c1ccn(C)n1)c1ccc(NC(=O)C2CCC2)cc1	Gli-Sufu antag 71.9 | Gli antag conf inactive | Gli cytotox inactive | Wnt3a counter inactive
CC(C)CN1C(=O)C[C@@]2(C(=O)N(C)c3ccc(NS(=O)(=O)c4ccc(F)cc4)cc32)C1c1ccccc1 (stereo partly specified)	none (no result: Gli-Sufu antag, SRC3 inh, NR5A2 inv ag, NCOA1 inh)
C[C@H]1[C@@H](NCc2cccs2)CC[C@@]23CCCN2C(=O)CCC[C@@H]13	none (no result: Gli-Sufu antag, SRC3 inh, NCOA2 inhibitor, NR5A2 inv ag, NCOA1 inh)
COCCCNC(=O)C[C@H]1C[C@@]2(C(=O)OC)C(=C[C@H](COCc3ccccc3)O[C@@H]2C)N(Cc2cccc3ccccc23)C1=O	none (no result: Gli-Sufu antag, SRC3 inh, NR5A2 inv ag, NCOA1 inh)
CC(C)(C)n1nnnc1C(c1ccc2ncccc2c1)N1CCC(O)CC1 (stereo unspecified)	Gli-Sufu antag 63 | Gli antag conf inactive | Gli cytotox inactive | Wnt3a counter inactive
COc1cc(NC(=O)CSc2nc(C)cc(C)n2)cc(OC)c1OC	none | Gli antag conf inactive | Gli cytotox inactive | Wnt3a counter inactive
Cc1ccc(NCSc2ccc(Cl)cc2)cc1	none
COc1ccc(C(CCOC(=O)Oc2ccccc2)c2cc(OC)c(OC)c(OC)c2)cc1 (stereo unspecified)	none (no result: Gli-Sufu antag, SRC3 inh, NR5A2 inv ag, NCOA1 inh)
CCSc1nsc(NC(=O)Nc2ccccc2F)n1	none
Cc1noc(NS(=O)(=O)c2ccc(NC(=O)c3cnc4n(c3=O)CCS4)cc2)c1C	Gli-Sufu antag 95 | Gli antag conf inactive | Gli cytotox inactive | Wnt3a counter inactive
CC(NCc1ccco1)C(=O)N1CCN(c2cccc(C(F)(F)F)c2)CC1 (stereo unspecified)	none (no result: Gli-Sufu antag, SRC3 inh, NR5A2 inv ag, NCOA1 inh)
CCC(=O)NC(c1ccc(C)cc1)c1cc([N+](=O)[O-])c2cccnc2c1O (stereo unspecified)	none
COc1ccc(CCN2C(=O)CSC2c2ccc(OC)c(OC)c2)cc1OC (stereo unspecified)	none
Cc1sc2ncnc(NCc3cccs3)c2c1C	Gli-Sufu antag 57 | Gli antag conf 50 | Gli cytotox 26 | Wnt3a counter inactive
CC1Sc2n(c3ccccc3[n+]2C)N=C1c1ccccc1 (stereo unspecified)	Gli-Sufu antag 59.4 | Gli antag conf 74.9 | Gli cytotox 27.0 | Wnt3a counter inactive
COc1cc(C(=O)NC2CCN(C)CC2)ccc1Nc1ncc2c(n1)N(Cc1ccccc1)CCC(=O)N2C	Gli-Sufu antag 91 | Gli antag conf 89 | Gli cytotox inactive | Wnt3a counter inactive
COC(=O)[C@H](C(C)C)N(Cc1cn(Cc2ccccc2)nn1)S(=O)(=O)c1ccc(F)cc1Br	none (no result: Gli-Sufu antag, SRC3 inh, NR5A2 inv ag, NCOA1 inh)
CC(C)(C)c1ccc(C(=O)NCCCN2CCN(CCCNC(=O)c3ccc(C(C)(C)C)cc3)CC2)cc1	Gli-Sufu antag 72 | Gli antag conf inactive | Gli cytotox inactive | Wnt3a counter inactive
CC(C)n1cnc2c(Nc3ccc(F)c(Cl)c3)nc(NCCO)nc21	none
Cc1cn([C@@H](CCCCNC(=O)OC(C)(C)C)C(=O)NCCCCCCCCCCC(=O)N2CCN(C(=O)OC(C)(C)C)CC2)nn1	Gli-Sufu antag 60, SRC3 inh 64 (no result: COUP-TFII inh, NCOA2 inhibitor) | Gli antag conf 59 | Gli cytotox 36 | Wnt3a counter inactive
CC(=O)C1=NN(c2ccccc2)C(c2ccc3c(c2)OCO3)N1c1ccccc1 (stereo unspecified)	none
O=C([O-])c1cc(-c2ccccc2)cc(-c2ccccc2)[n+]1CCc1ccc(Cl)cc1	Gli-Sufu antag 78 | Gli antag conf 67 | Gli cytotox 36 | Wnt3a counter inactive

Source: PubChem BioAssay
